Measurements published in PubChem BioAssay (NCATS).
Inconclusive results are not listed. A call without a number means that no potency is given here. For some assays here: Measured potencies and affinities stand elsewhere. Active and inactive are the calls of the source.

How the values were obtained:
[1] = Ebola virus entry assay, green channel fluorescence
[2] = Ebola virus entry assay, blue channel fluorescence
[3] = Ebola virus entry assay, reporter ratio channel; AC50: Channel type: primary unless noted; outcome: Channel type: primary unless noted
[4] = Ebola virus entry assay, blue channel (ratio component)
[5] = Ebola virus entry reporter assay, green channel fluorescence
[6] = Ebola virus entry cell assay, ratio channel
[7] = Immunotoxin (HA22) sensitization/mitigation study. Vehicle arm (PBS) (AID 1159510); details: cancer cells viability with PBS vehicle (HA22 study); series mostly up to 46.1 µM; further: potency means the concentration at half of the fitted maximal effect
[8] = Immunotoxin (SS1P) sensitization/mitigation study. Vehicle arm (DMEM) (AID 1159513); details: cell viability with vehicle (DMEM); series mostly up to 46.1 µM
[9] = High-throughput drug toxicity screening in the BPDCN cell line Cal-1 (AID 1224825); details: Cal-1 BPDCN cell viability, qHTS; at 45.8 µM (top of the series) unless noted
Outline: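 Cal-1 cells, 500 per well in phenol-red-free RPMI with 10% FBS, exposed to compounds for 48 hours at 37C, 5% CO2. Viability read by CellTiter-Glo luminescence; percent activity normalized to DMSO (100%) and 9.2 uM bortezomib final (0%).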

[10] = qHTS assay for measurement of the activity of small molecule inhibitors on Zika virus induced Caspase-3 activity in human iPSC derived neural progenitor cells (hNPCs) (AID 1224857; active means well fitted inhibition curve with a large enough effect; further: nearly all actives have a fitted effect of over 65% in size); details: hNPCs ZIKV-induced caspase-3/7, Caspase-Glo luminescence, 6 h; series mostly up to 45.7 µM
Outline: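 Cells were plated at 350 per well and grown 16 to 20 hours. Compound pretreatment lasted one hour, after which ZIKV (2 FFU/cell) was added for 6 hours. Percent inhibition was normalized between uninfected and infected controls.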

Structure (SMILES)	outcome [1]	outcome [2]	outcome [3]	outcome [4]	outcome [5]	outcome [6]	Potency [7]	Potency [8]	viability (% of control) [9] [%]	outcome [10]
O=P1(N(CCCl)CCCl)NCCCO1 (stereo not given)	inactive	inactive	inactive	inactive	inactive	inactive	inactive	inactive	104	inactive
CC1COc2c(N3CCN(C)CC3)c(F)cc3c(=O)c(C(=O)O)cn1c23 (stereo not given)	inactive	inactive	inactive	inactive	inactive	inactive	–	–	–	–
Nc1nc2ccc(OC(F)(F)F)cc2s1	inactive	inactive	inactive	inactive	inactive	inactive	23.5 µM (active)	–	–	–
Cc1noc(NS(=O)(=O)c2ccc(N)cc2)c1C	inactive	inactive	inactive	inactive	inactive	inactive	–	–	–	–
CC(CCc1ccc(O)cc1)NCCc1ccc(O)c(O)c1 (stereo not given)	inactive	inactive	inactive	inactive	inactive	inactive	–	–	–	–
O=C1CN=C(c2ccccc2)c2cc([N+](=O)[O-])ccc2N1	inactive	inactive	inactive	inactive	inactive	inactive	–	–	–	inactive
CC(NC(C)(C)C)C(=O)c1cccc(Cl)c1 (stereo not given)	inactive	inactive	inactive	inactive	inactive	inactive	–	–	97.9	inactive
Nc1ccc(C(=O)O)c(O)c1	inactive	inactive	inactive	inactive	inactive	inactive	–	–	–	–
CC(O)(P(=O)(O)O)P(=O)(O)O	inactive	inactive	inactive	inactive	inactive	inactive	–	–	–	–
NS(=O)(=O)c1cc2c(cc1C(F)(F)F)NC(Cc1ccccc1)NS2(=O)=O (stereo not given)	inactive	inactive	inactive	inactive	–	inactive	–	–	–	–
COCCCOc1ccnc(CS(=O)c2nc3ccccc3[nH]2)c1C (stereo not given)	inactive	inactive	inactive	inactive	inactive	inactive	–	–	–	–
NCC[C@H](O)C(=O)N[C@@H]1C[C@H](N)[C@@H](O[C@H]2O[C@H](CN)[C@@H](O)[C@H](O)[C@@H]2O)[C@H](O)[C@@H]1O[C@H]1O[C@H](CO)[C@@H](O)[C@H](N)[C@@H]1O	inactive	inactive	inactive	inactive	inactive	inactive	–	–	–	–
CC(C)[C@H](N)C(=O)OCCOCn1cnc2c(=O)[nH]c(N)nc21	inactive	inactive	inactive	inactive	inactive	inactive	–	–	–	–
NC(=O)COCCN1CCN(C(c2ccccc2)c2ccc(Cl)cc2)CC1 (stereo not given)	inactive	inactive	inactive	inactive	inactive	inactive	–	–	–	–
C[C@]12CCC(=O)C=C1CC[C@H]1[C@@H]3CC[C@](O)(C(=O)CO)[C@@]3(C)C[C@H](O)[C@@]12F	inactive	inactive	inactive	inactive	inactive	inactive	–	–	–	–
CCN(CC)C(=O)/C(C#N)=C/c1cc(O)c(O)c([N+](=O)[O-])c1	inactive	inactive	inactive	inactive	inactive	inactive	–	–	–	–
CCC1=C(C)CN(C(=O)NCCc2ccc(S(=O)(=O)NC(=O)NC3CCC(C)CC3)cc2)C1=O (stereo not given)	inactive	inactive	inactive	inactive	inactive	inactive	–	–	–	–
CCS(=O)(=O)CCn1c([N+](=O)[O-])cnc1C	inactive	inactive	inactive	inactive	inactive	inactive	–	–	–	–
Nc1nc(Cl)nc2c1ncn2[C@@H]1O[C@H](CO)[C@@H](O)[C@@H]1F	inactive	inactive	inactive	inactive	–	inactive	–	–	–	–
C[C@](N)(Cc1ccc(O)cc1)C(=O)O	inactive	inactive	inactive	inactive	–	inactive	–	–	–	–
O=C1CN(/N=C/c2ccc([N+](=O)[O-])o2)C(=O)N1	inactive	inactive	inactive	inactive	–	inactive	–	–	–	–
COc1ccc(C(=O)c2ccccc2O)c(O)c1	inactive	–	–	–	–	–	–	–	–	–
O=C(CCCN1CCC2(CC1)C(=O)NCN2c1ccccc1)c1ccc(F)cc1	inactive	–	–	–	–	–	–	–	–	–
C[C@H](CS)C(=O)N1CCC[C@H]1C(=O)O	inactive	inactive	inactive	inactive	inactive	inactive	–	–	–	–
NC(N)=NC(=O)Cc1c(Cl)cccc1Cl	inactive	inactive	inactive	inactive	inactive	inactive	–	–	–	–
NC(=O)CC[C@@H]1NC(=O)[C@H](Cc2ccccc2)NC(=O)[C@H](Cc2ccc(O)cc2)NC(=O)CCSSC[C@@H](C(=O)N2CCC[C@H]2C(=O)N[C@@H](CCCN=C(N)N)C(=O)NCC(N)=O)NC(=O)[C@H](CC(N)=O)NC1=O	inactive	inactive	inactive	inactive	–	inactive	–	–	–	–
CCC1(C)CC(=O)NC1=O (stereo not given)	inactive	inactive	inactive	inactive	inactive	inactive	–	–	–	–
